The values that follow come from PubChem BioAssay.

Structures are written as SMILES. Active and inactive are the calls of the source. Unless noted, how the calls were made is not given here.

The test system of test [1] is Wnt5a (protein binding on small-molecule microarray). Briefly: Wnt5a binders on small-molecule microarray, primary screen, biophysical, 635/667 nm fluorescence (AID 1142).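 Further: fluorescence read at 667 nm with signal to noise per printed feature.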 The note with it: 635 nm fluorescence, higher = more signal.
Test [2] can be described thus: cell viability in Huh7 cells, primary screen, cytotoxicity control for HCV replication inhibitor project, CellTiter-Glo luminescence, basal, 48 h (AID 1143).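 Further: Huh7 hepatoma cells carrying a hepatitis C replication reporter with no stimulus; test concentration not given here.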 The settings on record: Huh7 HCV replicon, higher = more signal, called active from +8 up or from −8 down. On the technique in general: Cellular ATP, detected with luciferase, serves as a proxy for viable cell number.

Test [3] is described as follows: P. aeruginosa biofilm formation inhibitors, primary screen, PAO1 strain, BacTiter-Glo luminescence, LB-PBS (AID 1144). The settings on record: 12 h, higher = more signal.
Test [4] in a line: CREB reporter modulators without forskolin, primary screen, cell-based, PC12, CRE-LacZ reporter, unstimulated (AID 1145). The note with it: no forskolin, luminescence, 4.5 h, higher = more signal, called active from +8 up or from −8 down.
Test [5] can be described thus: CREB reporter modulators under forskolin, primary screen, cell-based, PC12, CRE-LacZ reporter, forskolin-stimulated (AID 1146).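 Further: PC12 cells with 6xCRE LacZ reporter stimulated by forskolin 10 µM; beta-galactosidase reporter signal reflecting CREB driven transcription.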 The note with it: luminescence, 4.5 h, higher = more signal, called active from +8 up or from −8 down.
Test [6] has as its target Streptavidin (Streptomyces avidinii) (UniProt P22629). Kind of test: streptavidin binders on small-molecule microarray, primary screen, artefact control for SMM compound annotation, biophysical, 635/667 nm fluorescence (AID 1147).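 Further: signal reflects streptavidin binding to arrayed compounds as a control protein.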 The note with it: streptavidin binding, higher = more signal.
Test [7] can be described thus: small-molecule binders of probe aInhba, primary screen, biochemical, small-molecule microarray, 635/667 nm fluorescence (AID 1148).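 Further: score merges 667nm spot fluorescence with signal-to-noise for antibody binding to printed compounds.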 The settings on record: higher = more signal.
The target of test [8] is Torsin-1A (Homo sapiens) (UniProt O14656). Briefly: torsin A binders from cell lysate, primary screen, small-molecule microarray, wild-type, 635/667 nm (AID 1149). The note with it: COS7 hTOR1A-WT lysate, 635 nm fluorescence, higher = more signal.
The target is the same in test [9]. Briefly: small-molecule binders of mutant TOR1A in lysate, primary screen, cell lysate, small-molecule microarray, COS7 lysate, 635/667 nm fluorescence (AID 1150).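 Further: score pools 667 nm emission and signal to noise measuring lysate protein binding.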 The note with it: COS7 hTOR1A mutant lysate, 635 nm fluorescence, higher = more signal.
Test [10] has as its system Sonic hedgehog protein (Shh). Briefly: small-molecule binders of Shh protein, primary screen, biochemical, small-molecule microarray, 635/667 nm fluorescence (AID 1151).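 Further: Shh protein binding to compounds spotted on small-molecule microarray slides; score combines spot fluorescence intensity with signal-to-noise across triplicate slides.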 The note with it: small-molecule microarray binding, 635 nm fluorescence; higher = more signal.
Test [11] in a line: E. coli DRC41 culture turbidity changes, primary screen, E. coli filamentation inducer project, strain DRC41, OD650, 48 h (AID 1152).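 Further: E. coli MC1000 strain DRC41 lacking acrAB efflux pump and sulA.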 The settings on record: E. coli DRC41 (acrAB sulA), higher = more signal, called active from +8 up or from −8 down.
Test [12] is described as follows: small-molecule binders of probe aLefty1, primary screen, biochemical, small-molecule microarray, 635/667 nm fluorescence (AID 1153).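 Further: score merges spot fluorescence with signal-to-noise ratio from the scanned slide images.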 The note with it: higher = more signal.
A short description of test [13]: PSAC antagonists in infected red cells, primary screen, cell-based, P. falciparum Indochina, OD700, 1 h (AID 1154). The note with it: P. falciparum Indochina infected RBC osmotic lysis, higher = more signal, called active from +8 up or from −8 down.
The nature of test [14]: PSAC antagonists in infected red cells, primary screen, cell-based, P. falciparum Indochina, OD700, 2 h (AID 1155).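 Further: lysis reports solute entry through the parasite surface anion channel PSAC; channel blockers reduce lysis of infected cells.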 The note with it: P. falciparum Indochina infected erythrocytes, osmotic lysis OD700; higher = more signal, called active from +8 up or from −8 down.
A short description of test [15]: osmotic lysis modulators in infected erythrocytes, primary screen, PSAC antagonist project, cell-based, P. falciparum Indochina, OD700, 3 h (AID 1156). The note with it: higher = more signal, called active from +8 up or from −8 down.
Test [16] in a line: PSAC antagonists in infected red cells, primary screen, cell-based, P. falciparum Indochina, OD700, 18 h (AID 1157). The settings on record: P. falciparum Indochina infected erythrocytes, osmotic lysis OD700, 18 h; higher = more signal, called active from +8 up or from −8 down.
Test [17] in a line: modulators of S6 phosphorylation in cells, primary screen, cell-based, A549, cytoblot, luminescence, serum-stimulated (AID 1158).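 Further: serum-stimulated A549 lung adenocarcinoma cells; signal is phosphorylated S6 detected by cytoblot immunostaining with HRP secondary.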 The settings on record: A549 phospho-S6 cytoblot, 5 h, higher = more signal.
Test [18] concerns the target NADPH oxidase 2 (Homo sapiens) (UniProt P04839). Briefly: NOX2-dependent H2O2 signal modulators, primary screen, NOX inhibitor project, cell-based, HEK293-NOX2, PMA-stimulated, Amplex Red fluorescence (AID 1159). Further: test concentration not given here. The settings on record: 45 min, higher = more signal, called active from +8 up or from −8 down.
For test [19], the target named is NADPH oxidase 4 (Homo sapiens) (UniProt Q9NPH5). Briefly: NOX4-dependent H2O2 signal modulators, primary screen, NOX inhibitor project, cell-based, HEK293-NOX4, tetracycline-induced, Amplex Red fluorescence (AID 1160). The note with it: 45 min, higher = more signal, called active from +8 up or from −8 down.
Test [20] addresses NADPH oxidase 5 (Homo sapiens) (UniProt Q96PH1). Briefly: NOX5-dependent H2O2 signal modulators, primary screen, NOX inhibitor project, cell-based, HEK293-NOX5, Amplex Red fluorescence (AID 1161). The settings on record: HEK293-NOX5, ionomycin, 45 min, higher = more signal.

Sequence of NADPH oxidase 5 (Homo sapiens) (Q96PH1 whole entry, looked up): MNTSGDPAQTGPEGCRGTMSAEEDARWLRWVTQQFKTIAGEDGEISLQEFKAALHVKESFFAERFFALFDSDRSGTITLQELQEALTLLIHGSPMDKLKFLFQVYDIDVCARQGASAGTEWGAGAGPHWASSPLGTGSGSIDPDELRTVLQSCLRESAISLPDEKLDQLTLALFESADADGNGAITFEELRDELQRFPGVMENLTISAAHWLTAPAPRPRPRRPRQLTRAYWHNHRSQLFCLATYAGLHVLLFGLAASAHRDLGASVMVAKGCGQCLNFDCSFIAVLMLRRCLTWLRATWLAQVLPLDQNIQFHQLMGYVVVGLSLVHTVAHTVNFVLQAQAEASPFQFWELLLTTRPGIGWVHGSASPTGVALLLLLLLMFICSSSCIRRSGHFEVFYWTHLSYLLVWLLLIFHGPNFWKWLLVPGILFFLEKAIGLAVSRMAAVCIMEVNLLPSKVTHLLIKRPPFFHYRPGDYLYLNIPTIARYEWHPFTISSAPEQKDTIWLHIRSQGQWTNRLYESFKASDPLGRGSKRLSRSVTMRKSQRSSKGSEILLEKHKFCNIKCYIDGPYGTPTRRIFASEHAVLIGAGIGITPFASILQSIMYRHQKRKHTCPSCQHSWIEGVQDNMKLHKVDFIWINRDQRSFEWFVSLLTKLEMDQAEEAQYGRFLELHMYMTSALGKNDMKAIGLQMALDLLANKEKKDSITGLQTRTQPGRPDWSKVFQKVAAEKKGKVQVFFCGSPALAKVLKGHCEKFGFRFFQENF
Sequence of Streptavidin (Streptomyces avidinii) (P22629 whole entry, looked up): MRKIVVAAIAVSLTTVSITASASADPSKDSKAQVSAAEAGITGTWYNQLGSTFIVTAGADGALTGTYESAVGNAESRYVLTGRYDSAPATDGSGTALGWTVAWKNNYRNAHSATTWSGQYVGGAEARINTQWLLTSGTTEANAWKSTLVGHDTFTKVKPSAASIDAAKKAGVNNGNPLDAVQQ
Sequence of NADPH oxidase 2 (Homo sapiens) (P04839 whole entry, looked up): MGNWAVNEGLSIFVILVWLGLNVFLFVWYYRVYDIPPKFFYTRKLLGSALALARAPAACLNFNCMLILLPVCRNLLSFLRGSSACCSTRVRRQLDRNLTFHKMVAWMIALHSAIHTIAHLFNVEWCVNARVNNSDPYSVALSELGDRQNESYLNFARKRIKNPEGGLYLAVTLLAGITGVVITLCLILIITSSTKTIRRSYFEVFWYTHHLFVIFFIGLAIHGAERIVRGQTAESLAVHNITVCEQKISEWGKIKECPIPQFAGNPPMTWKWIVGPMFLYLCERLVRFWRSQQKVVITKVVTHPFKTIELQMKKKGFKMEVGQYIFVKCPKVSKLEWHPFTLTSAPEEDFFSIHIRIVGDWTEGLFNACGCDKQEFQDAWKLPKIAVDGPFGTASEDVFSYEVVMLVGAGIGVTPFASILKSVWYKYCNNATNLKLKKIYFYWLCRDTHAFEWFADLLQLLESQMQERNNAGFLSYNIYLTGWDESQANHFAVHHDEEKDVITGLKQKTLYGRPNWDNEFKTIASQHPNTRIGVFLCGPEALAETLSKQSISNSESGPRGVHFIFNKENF
Sequence of Torsin-1A (Homo sapiens) (O14656 whole entry, looked up): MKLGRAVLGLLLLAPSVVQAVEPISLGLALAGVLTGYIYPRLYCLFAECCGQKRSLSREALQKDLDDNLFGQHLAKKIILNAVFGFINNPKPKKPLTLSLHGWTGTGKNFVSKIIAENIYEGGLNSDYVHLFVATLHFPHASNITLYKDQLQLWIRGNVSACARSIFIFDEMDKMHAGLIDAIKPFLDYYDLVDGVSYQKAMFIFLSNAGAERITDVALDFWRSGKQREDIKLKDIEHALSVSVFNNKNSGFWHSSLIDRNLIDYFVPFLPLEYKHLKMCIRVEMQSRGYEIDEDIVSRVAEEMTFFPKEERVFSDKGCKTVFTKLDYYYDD
Sequence of NADPH oxidase 4 (Homo sapiens) (Q9NPH5 whole entry, looked up): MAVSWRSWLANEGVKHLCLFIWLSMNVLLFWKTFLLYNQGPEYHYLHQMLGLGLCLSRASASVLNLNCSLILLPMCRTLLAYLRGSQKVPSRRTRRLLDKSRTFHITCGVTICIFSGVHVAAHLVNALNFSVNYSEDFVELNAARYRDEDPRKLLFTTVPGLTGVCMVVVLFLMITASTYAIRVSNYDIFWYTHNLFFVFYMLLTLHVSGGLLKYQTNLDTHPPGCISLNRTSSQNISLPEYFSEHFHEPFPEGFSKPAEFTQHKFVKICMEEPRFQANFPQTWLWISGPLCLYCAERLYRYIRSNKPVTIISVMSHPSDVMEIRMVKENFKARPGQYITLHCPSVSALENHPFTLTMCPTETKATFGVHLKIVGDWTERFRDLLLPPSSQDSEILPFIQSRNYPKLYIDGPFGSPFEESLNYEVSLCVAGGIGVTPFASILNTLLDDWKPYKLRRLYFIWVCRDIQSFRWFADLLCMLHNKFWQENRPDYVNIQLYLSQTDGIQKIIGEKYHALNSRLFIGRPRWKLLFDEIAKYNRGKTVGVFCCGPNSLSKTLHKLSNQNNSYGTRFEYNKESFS

Consider `CC=CC1=C(CO)[C@H](O)[C@H]2O[C@H]2[C@H]1O`, for which the composite z-score is 0.261 in test [1]; 0.082 in [6]; -0.0719 in test [7]; 0.769 in the test with Torsin-1A (Homo sapiens) [8]; -0.0205 in the test with Torsin-1A (Homo sapiens) [9]; 1.14 in [10]. This compound registered a composite z-score in test [12] of -0.45. Moreover, the z-score in test [2] was 0.678 (inactive); in test [3], 1.58 (inactive); in test [4], 0.292 (inactive); in test [5], 0.798 (inactive); in [11], -0.147 (inactive); in [13], -0.528 (inactive). For the same compound, the z-score in test [14] was -0.52 (inactive); in test [15], -0.382 (inactive); in test [16], -0.342 (inactive); in [17], 0.318; in test [18], 1.94 (inactive); in test [19], -1.82 (inactive). In test [20], this compound gave a z-score of -0.768.

As for `Cc1ccc(S[C@]2(C(=O)NCC(F)(F)F)CC(=O)N(Cc3ccccc3Cl)[C@@H]2c2ccc(CO)cc2I)cc1`, the composite z-score in test [1] was -0.273; in test [6], -0.809; in test [7] it was -0.152; with Torsin-1A (Homo sapiens) [8] it was -0.396; with Torsin-1A (Homo sapiens) [9] it was 0.288; in [10], -0.155. The compound further returned a composite z-score in test [12] of 0.051. Further, the z-score was -1.36 (inactive) in test [2]; 0.977 (inactive) in test [3]; 3.13 (inactive) in test [4]; 2.82 (inactive) in test [5]; 0.973 (inactive) in [11]; 5.02 (inactive) in test [13]. The z-score in test [14] was 0.898 (inactive); in test [15], 0.276 (inactive); in [16] it was 0.524 (inactive); in test [17], -0.35; in test [18], 0.861 (inactive); in test [19] it was -1.67 (inactive). In test [20], the z-score was 0.799.

`CCOC(=O)CCN1C(=O)[C@H]2[C@H]3[C@H](O)[C@H](O)CC(=NOCc4ccccc4)[C@@H]3CC[C@H]2C1=O`: the composite z-score was -0.0682 in [1]; 0.115 in [6]; -0.186 in test [7]; 0.434 in the test with Torsin-1A (Homo sapiens) [8]; 0.496 in the test with Torsin-1A (Homo sapiens) [9]; 0.612 in [10]. In [12], this compound came in with a composite z-score of -0.094. Moreover, the z-score in test [2] is -1.25 (inactive); in [3] it was 0.324 (inactive); in test [4], -0.294 (inactive); in test [5], 0.0433 (inactive); in [11], -0.505 (inactive); in test [13] it was 1.61 (inactive). Also, the z-score in test [14] was 0.885 (inactive); in [15] it was -0.059 (inactive); in test [16], 0.429 (inactive); in test [17], -0.32; in test [18], -0.104 (inactive); in [19], 0.593 (inactive). This compound showed a z-score in test [20] of 1.14.

Turning to `CC(C)CON=C1C[C@@H](O)[C@@H](O)[C@@H]2[C@@H]3C(=O)N([C@@H](C)c4ccccc4)C(=O)[C@@H]3CC[C@H]12`, the composite z-score in test [1] amounted to 0.257; in [6], 0.528; in test [7], 0.168; with Torsin-1A (Homo sapiens) [8] it was 0.466; with Torsin-1A (Homo sapiens) [9], 0.477; in test [10], 1.58. In test [12], the composite z-score is -0.192. Further, the z-score is -0.544 (inactive) in test [2]; 1.98 (inactive) in [3]; -0.383 (inactive) in [4]; -0.0095 (inactive) in test [5]; 0.525 (inactive) in [11]; 3.27 (inactive) in test [13]. Further, the z-score is 0.149 (inactive) in test [14]; 1.43 (inactive) in [15]; 0.106 (inactive) in test [16]; -0.414 in test [17]; -3.44 (inactive) in test [18]; 1.18 (inactive) in [19]. This compound had a z-score in test [20] of 0.197.

With `CO[C@@H]1COC(=O)[C@@H]2CCCN2C(=O)[C@@H](C)COC(=O)[C@H](COCc2ccccc2)NC(=O)CC=C[C@H]1C`, the composite z-score in test [1] is -0.127; in test [6] it was 0.107; in [7], -0.172; with Torsin-1A (Homo sapiens) [8], 0.999; in the test with Torsin-1A (Homo sapiens) [9], 0.121; in [10] it was 0.731. Further, the composite z-score in test [12] was -0.111. Also, the z-score is -0.388 (inactive) in test [2]; -0.623 (inactive) in test [3]; -0.799 (inactive) in test [4]; 0.435 (inactive) in [5]; -2.21 (inactive) in test [11]; 0.553 (inactive) in test [13]. In addition, the z-score was 0.367 (inactive) in test [14]; 1.29 (inactive) in test [15]; 0.441 (inactive) in test [16]; -0.493 in [17]; -0.363 (inactive) in [18]; -0.643 (inactive) in test [19]. The compound further yielded a z-score in test [20] of -0.159.
